hgDAF-12 ag = agonists of H. glycines DAF-12 nuclear receptor. HEK293 GAL4-hgDAF12 UAS-luciferase reporter, agonist luminescence; normalized to butyrate control. activation, % at 6.8 µM. 1.8% of 370,000 active. AID 687014;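 active = activation above a cutoff set at the mean of all screened compounds plus 3 SD, cut at about 10% in these data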;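 note: 0% = DMSO wells and 100% = sodium butyrate wells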
hcDAF-12 act = activates DAF-12 receptor from parasite H. contortus; HEK293 hcDAF-12 lit1-tk-luc reporter, luminescence; 0% DMSO, 100% Δ7-dafachronic acid; activation, % at 6.8 µM; AID 652067; 1.4% of 370,000 active;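 active = activation above the mean of all tested compounds plus 3 SD, cut at about 5.5% in these data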;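 note: 100% = response to 3 µM Δ7-dafachronic acid high control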
ssDAF12 agonist = activators of S. stercoralis DAF-12 nuclear receptor | HEK293 ssDAF-12/GRIP1 lit1-tk-luc reporter, luminescence; % of 3 µM dafachronic acid response | activation, % at 6.8 µM | 1% of 370,000 active | AID 652126;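 active = activation above the mean over all tested compounds plus 3 SD, cut at about 0.9% in these data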;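 note: 0% = DMSO-only wells and 100% = 3 µM delta7-dafachronic acid wells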
PolyA inhibitor = blocks polyadenylation in yeast reporter cells. S. cerevisiae SKY197-pL101 polyadenylation reporter, beta-gal luminescence; efflux-impaired pdr1/pdr3 knockout yeast; score 100 = 6 SD above DMSO. activity score, % at 12 µM. 0.02% of 300,000 active. AID 1875;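 active = lowest replicate activity score at least 50, where 100 means six control SD above control mean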;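 note: yeast exposed to compound for 9 h at 30 °C; higher score means more reporter readthrough which indicates perturbed polyadenylation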
DAX1 inh-1 = DAX1 (NR0B1) inhibition, primary screen; HEK293T StAR-luciferase reporter, SF-1/DAX-1 repression relief; inhibition, % at 6.8 µM; 1.1% of 370,000 active; AID 652010;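 active = inhibition above the mean over all tested compounds plus 3 SD, cut at about 3.6% in these data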;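 note: 0% = DAX-1 cells with DMSO and 100% = cells lacking DAX-1 with DMSO; higher inhibition means more luminescence from relief of DAX-1 repression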
DAX1 inh-2 = NR0B1 (DAX1) inhibition | inhibition, % at 6.75 µM | 0.99% of 340,000 active | AID 504766 | HEK293 Gal4-DAX1 luciferase reporter, luminescence | P51843;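 active = inhibition above the mean over all tested compounds plus 3 SD, cut at about 4.2% in these data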;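 note: 0% = DAX1-transfected cells with DMSO and 100% = empty-vector control cells with DMSO; inhibition shows as a rise in luminescence from relieved DAX1 repression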
Target sequence (P51843 207-470 limits assumed): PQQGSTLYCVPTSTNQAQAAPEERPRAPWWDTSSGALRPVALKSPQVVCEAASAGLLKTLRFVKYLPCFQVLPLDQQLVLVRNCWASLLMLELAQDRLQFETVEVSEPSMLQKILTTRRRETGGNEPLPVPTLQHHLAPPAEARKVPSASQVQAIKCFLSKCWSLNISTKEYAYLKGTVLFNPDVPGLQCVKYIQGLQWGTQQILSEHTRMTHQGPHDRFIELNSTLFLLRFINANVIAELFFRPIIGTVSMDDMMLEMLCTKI
Starred values were filed as active, the others as inactive; · = no result given. Compounds with a hit are over-represented: about 4.1% of the library has one in this group of screens.

SMILES | hgDAF-12 ag | hcDAF-12 act | ssDAF12 agonist | PolyA inhibitor | DAX1 inh-1 | DAX1 inh-2
NS(=O)(=O)c1cccc(NC(=O)c2cc3ccccc3o2)c1 | 5.3 | -0.8 | -1.1 | 8.7 | 3.1 | 1.3
Nc1nc(SCc2ccccn2)c2ncn(C3CCCC3)c2n1 | 10.5* | -1.0 | -0.6 | · | 0.9 | 2.3
N#CC1C(C#N)N2CCCN2C1c1ccc(Cl)cc1 (stereo not drawn) | 1.6 | 5.8* | 0.1 | -5.9 | -0.5 | -1.3
N#CCCn1nc(-c2ccccc2)c2ccccc2c1=O | -0.9 | -1.4 | -1.5 | -15.3 | -0.4 | 5.0*
O=C(NC1CC1)C1=C[C@@H](c2c[nH]c3ccccc23)C[C@@H](OCc2ccc(CO)cc2)O1 | 11.2* | 2.4 | -0.6 | -9.1 | 0.4 | 1.1
COc1nc(OC)nc(N2CCC(C(=O)NCc3cccc(OC)c3OC)CC2)n1 | -1.6 | -3.2 | -1.2 | · | -1.1 | ·
COC(=O)[C@]12CCCCC=C1N(Cc1ccc(OC)cc1)C(=O)[C@@H]2CC(=O)NCCCCc1ccccc1 | 3.2 | -2.4 | -1.2 | · | -1.1 | ·
OCc1ccccc1OCc1ccccc1 | 3.3 | 3.7 | -1.5 | · | 0.9 | ·
Cc1c(OC(=O)c2ccc([N+](=O)[O-])cc2)c2c(c[n+]1C)COC(C)(C)OC2 | · | · | · | -1.1 | · | -0.3
CN1CCc2c(sc(/N=C/c3cc(Cl)ccc3O)c2C#N)C1 | 2.8 | 2.0 | -0.3 | -2.4 | 0.7 | 6.8*
Cc1cccc(-n2c(Cc3cc(=O)[nH]c(=O)[nH]3)nnc2SCC(=O)N2CCc3ccccc32)c1 | 3.1 | 6.2* | -0.6 | -6.9 | 0.1 | 1.3
CCOC(=O)C1(C)CCN1C(=O)c1cncc(Br)c1 (stereo not drawn) | -2.4 | -0.1 | -1.4 | · | 0.0 | ·
O=C1COc2ccc(C(=O)COC(=O)c3ccc4ccccc4n3)cc2N1 | 2.2 | 4.4 | 0.9* | 1.1 | -0.7 | 0.5
O=C(c1cc(-c2ccc(F)cc2)on1)N1CCOCC1 | 12.9* | 3.1 | 0.3 | 10.9 | 2.0 | -0.1
O=C(NCCc1csc(-c2ccccc2)n1)c1c(F)cccc1F | 1.5 | -0.6 | -1.3 | -17.6 | -0.5 | -0.9
O=C1c2oc3ccccc3c(=O)c2C(c2ccc(O)cc2)N1c1nccs1 (stereo not drawn) | -2.6 | 0.5 | -1.2 | -4.8 | -0.2 | 6.1*
Cc1ccccc1OCC(=O)Nc1ccc2c(c1)OCO2 | 6.0 | 0.9 | -1.3 | -11.6 | 1.1 | 3.0
O=C(O)CN1C(=O)SC(Nc2ccc(C(=O)O)cc2)C1=O (stereo not drawn) | 0.5 | -0.5 | -0.3 | -1.4 | 0.4 | 0.2
Cc1cccc(N=CC=C2OC(C)(C)C(C)(C)O2)c1 | 3.7 | -0.1 | -0.5 | 12.3 | 0.4 | -0.1
COc1cccc(CCc2nnc(CCC(=O)NCCC3CCCCO3)o2)c1 (stereo not drawn) | -0.4 | 1.1 | -0.7 | 7.9 | -0.1 | -0.5
CSc1ccccc1OCc1cc(C(=O)N(C)Cc2nonc2C)no1 | 3.3 | 1.9 | -0.9 | 11.7 | 4.0* | 1.5
CCC(=O)N1N=C(c2ccc(Cl)cc2)CC1c1ccco1 (stereo not drawn) | 0.8 | -1.2 | -1.8 | 0.8 | -0.1 | 5.8*
CC(C)(C)c1ccc(S(=O)(=O)N2CCCC(C(=O)NCc3cccs3)C2)cc1 (stereo not drawn) | 3.2 | -1.2 | -1.7 | · | -0.8 | ·
COc1ccc(-c2cc(C(=O)NC(C)C)no2)cc1 | 10.4* | 4.4 | -0.5 | -14.7 | 2.4 | 1.2
COC(=O)C1=C(C)N(C)C(=NCc2ccccc2)NC1c1ccccc1C(F)(F)F (stereo not drawn) | -1.8 | -1.0 | -1.1 | · | 1.1 | ·
SMILES | hgDAF-12 ag | hcDAF-12 act | ssDAF12 agonist | PolyA inhibitor | DAX1 inh-1 | DAX1 inh-2
CCOC(=O)Cc1c(-c2cccc(Br)c2)nc2c3ccccc3ccn12 | 4.5 | 6.1* | 1.4* | · | -1.6 | ·
Cc1cccc(C(=O)N=c2sccn2C)c1[N+](=O)[O-] | 11.1* | -0.2 | 0.5 | -10.0 | 4.5* | 1.2
CCCCCCOc1ccc(C(CC(N)=O)C(=O)O)cc1 (stereo not drawn) | -2.1 | -1.1 | 0.3 | -4.9 | -0.3 | 4.4*
CCOc1ccc(NC(=O)c2cc3ccccc3cc2O)cc1 | 6.3 | 0.8 | 1.2* | 12.9 | 0.4 | 0.5
O=C(O)c1ccc(NC2=C(Cl)C(=O)c3ccccc3C2=O)cc1 | 2.2 | 6.7* | 0.9* | -13.5 | -0.1 | 3.3
C(=C\c1ccccc1)/CSc1nc2ncccc2[nH]1 | 5.3 | 0.9 | 0.0 | -6.5 | 0.5 | 4.5*
COc1cccc(-c2cc(C(=O)NC3CCCCC3)no2)c1 | 5.7 | 2.4 | -0.6 | 5.5 | 1.1 | 2.1
CNC(=O)NC(=O)COC(=O)CCCOc1ccc(OC)cc1 | -0.2 | -1.3 | -0.6 | 7.9 | 0.2 | 5.6*
Cc1ccc(OC(C)C(=O)N2CC(=O)Nc3ccccc32)c(C)c1 (stereo not drawn) | -1.2 | -1.6 | -0.8 | -3.5 | -0.1 | 0.3
Cc1cc(C)cc(NC(=O)[C@H](Cc2c[nH]c3ccccc23)NC(=O)[C@@H]2Cc3ccccc3CN2)c1 | -1.7 | 6.2* | -1.0 | -13.9 | -0.7 | -0.6
CCc1sc(C(=O)Nc2nc(-c3ccccn3)cs2)cc1C | · | · | · | · | · | -1.8
O=C(COc1ccc(F)cc1Br)N1CCc2ccccc21 | 10.7* | 1.2 | 0.1 | 1.9 | 3.0 | 1.9
Cc1ccc(S(=O)(=O)N2CC3(COC(C)(C)OC3)C[C@H]2CON2C(C)(C)CCCC2(C)C)cc1 | -0.8 | -2.9 | -2.0 | · | · | ·
CC(=O)Nc1sc2c(c1-c1nc3ccccc3s1)CCN(C(C)C)C2 | · | · | · | · | · | 0.9
Cc1cc2c(cc1C)-n1nnnc1C(N1CCN(c3ccccn3)CC1)C(c1ccc3c(c1)OCO3)=N2 (stereo not drawn) | 7.8 | 6.3* | 0.3 | · | 0.8 | ·
O=[N+]([O-])c1ccc(CSc2nc3ccccc3[nH]2)cc1 | 6.5 | 5.4 | 0.5 | 7.3 | 1.3 | 0.2
C#CCN1C(=O)[C@]2(NCCc3c2[nH]c2ccc(OC)cc32)c2ccccc21 | 1.6 | -0.1 | -0.7 | · | -0.4 | ·
C(=C\c1ccccc1)/C=N/N1CCN(c2ccccn2)CC1 | 11.2* | 3.0 | -0.2 | -6.7 | 1.0 | 0.5
CC(=O)Nc1ccc(Sc2ncccc2C(=O)Nc2cc(Cl)cc(Cl)c2)cn1 | 1.7 | 0.7 | 1.1* | -1.8 | 0.0 | 0.2
O=C1c2[nH]nc(-c3ccccc3)c2C(c2cccc(C(F)(F)F)c2)N1c1ccccc1 (stereo not drawn) | 0.1 | 0.0 | -1.4 | · | 1.1 | ·
C=CC[C@]12C[C@@]3(O[C@H](c4ccc(C(F)(F)F)cc4)N=C3C[C@H](c3ccc(OC)cc3)[C@H]1C)N(Cc1ccncc1)C2=O | 1.4 | -0.7 | -0.9 | · | 0.3 | ·
Cc1occc1C(=O)NC(C)C12CC3CC(CC(C3)C1)C2 (stereo not drawn) | 0.5 | -2.3 | -1.1 | -70.5 | -0.7 | 1.5
O=C(Cc1ccccc1[N+](=O)[O-])NCc1ccncc1 | -0.4 | 5.3 | 1.1* | 6.6 | 0.4 | 0.7
